In PubChem BioAssay (Tox21):
Inconclusive results are not listed. Active and inactive are the calls of the source. Unless noted, the call rests on the fitted dose curve.

Legend:
[1] = Nuclear factor erythroid 2-related factor 2/antioxidant responsive element (Nrf2/ARE) small molecule agonists: qHTS cell viability counter screen in human keratinocytes (AID 1919968; active means well fitted curve in the direction sought with a large enough effect in the repeat runs; an effect the other way counts as inactive or inconclusive; further: nearly all actives have a fitted effect of over 55% in size)
Summary of the method: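 Cells of the KeratinoSens line were plated at 1,500 per well and left for 5 h before compound transfer from DMSO stocks. After a 23 h incubation (37 C, 5% CO2), CellTiter-Fluor was added. Signal was taken as fluorescence intensity 1 h later.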

[2] = Nuclear factor erythroid 2-related factor 2/antioxidant responsive element (Nrf2/ARE) small molecule agonists: luciferase reporter gene qHTS assay in human keratinocytes (AID 1919969); further: nearly all actives have a fitted effect of over 35% in size
[3] = biological target: Gonadotropin-releasing hormone receptor (Homo sapiens) (UniProt P30968); experiment: Human gonadotropin-releasing hormone receptor (GnRHR) small molecule agonists, calcium flux assay in GnRHR-HEK293 cells (AID 1920063); further: nearly all actives have a fitted effect of over 35% in size
Sequence of Gonadotropin-releasing hormone receptor (Homo sapiens) (P30968 whole entry, looked up): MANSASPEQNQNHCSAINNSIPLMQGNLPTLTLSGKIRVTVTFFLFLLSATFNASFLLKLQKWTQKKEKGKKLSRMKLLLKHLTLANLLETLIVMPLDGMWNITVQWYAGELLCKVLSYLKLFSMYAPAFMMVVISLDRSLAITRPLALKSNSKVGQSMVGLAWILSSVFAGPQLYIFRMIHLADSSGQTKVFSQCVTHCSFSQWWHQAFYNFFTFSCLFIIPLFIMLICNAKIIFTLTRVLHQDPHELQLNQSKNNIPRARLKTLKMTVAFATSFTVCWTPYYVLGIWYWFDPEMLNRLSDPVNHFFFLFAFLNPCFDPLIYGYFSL
Summary of the method: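 Compounds dissolved in DMSO are pin-transferred onto dye-loaded GnRHR-HEK293 cells, which were seeded 18 h before at 37 C/5% CO2. Calcium signal is read as fluorescence intensity at 1 s intervals for 3 min.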

[4] = biological target: KiSS-1 receptor (Homo sapiens) (UniProt Q969F8); experiment: Human kisspeptin (KISS1R) small molecule agonists, calcium flux assay in KISS1R-HEK293 cells (AID 1920064; active means well fitted curve in the direction sought with a large enough effect in the repeat runs; an effect the other way counts as inactive or inconclusive)
Sequence of KiSS-1 receptor (Homo sapiens) (Q969F8 whole entry, looked up): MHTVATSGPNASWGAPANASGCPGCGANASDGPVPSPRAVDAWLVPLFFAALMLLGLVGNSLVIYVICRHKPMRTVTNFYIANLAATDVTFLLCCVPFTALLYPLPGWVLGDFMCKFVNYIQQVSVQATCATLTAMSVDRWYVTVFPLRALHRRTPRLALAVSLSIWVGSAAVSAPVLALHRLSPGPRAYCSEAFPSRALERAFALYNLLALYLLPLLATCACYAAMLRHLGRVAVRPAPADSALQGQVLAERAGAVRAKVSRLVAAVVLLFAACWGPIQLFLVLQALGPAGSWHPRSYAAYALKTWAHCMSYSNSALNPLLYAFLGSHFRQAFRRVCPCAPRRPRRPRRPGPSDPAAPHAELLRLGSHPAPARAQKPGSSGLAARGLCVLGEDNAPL
Summary of the method: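 Cell line: HEK293, stable human KISS1R. Dye loading 1 h at 37 C after 18 h culture. Read: kinetic fluorescence, 480/540 nm, 3 min at 1 s intervals.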

[5] = G protein-coupled receptor (GPCR) small molecule agonists, calcium flux assay: HEK293 wild type cell line counter screen (AID 1920065)
Summary of the method: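 Tox21 10K compounds, 15 concentrations each in triplicate, pin-transferred in DMSO onto dye-loaded cells; kinetic read at 480/540 nm for 3 min, 1 s intervals.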

[6] = p53 small molecule agonists, cell-based qHTS assay with human liver microsomes: qHTS cell viability counter screen (AID 1963579); further: nearly all actives have a fitted effect of over 45% in size
Summary of the method: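 Metabolically activated exposure: compounds, human liver microsomes and NADPH (0.5 mg/mL final apiece) were added to p53RE-bla cells seeded 5 h earlier, left 16 h at 37 C, and then assessed for viability by CellTiter-Glo luminescence.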

[7] = p53 small molecule agonists, cell-based qHTS assay with rat liver microsomes: qHTS cell viability counter screen (AID 1963580); further: nearly all actives have a fitted effect of over 45% in size
Summary of the method: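 Rat liver microsome (0.5 mg/mL final) and NADPH (0.5 mg/mL final) co-incubation with compounds for 16 h at 37 C on HCT-116 p53RE-bla cells; cytotoxicity taken from intracellular ATP luminescence.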

[8] = p53 small molecule agonists, cell-based qHTS assay: qHTS cell viability counter screen (AID 1963581); further: nearly all actives have a fitted effect of over 45% in size
Summary of the method: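 ATP content measured by luminescence in HCT-116 p53RE-bla cells treated 16 h at 37 C, same wells as the reporter screen.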

[9] = biological target: 5-hydroxytryptamine receptor 2A (Homo sapiens) (UniProt P28223); experiment: 5-hydroxytryptamine receptor 2A (HTR2A) small molecule agonists, cell-based qHTS assay (AID 1963587); further: nearly all actives have a fitted effect of over 30% in size
Sequence of 5-hydroxytryptamine receptor 2A (Homo sapiens) (P28223 whole entry, looked up): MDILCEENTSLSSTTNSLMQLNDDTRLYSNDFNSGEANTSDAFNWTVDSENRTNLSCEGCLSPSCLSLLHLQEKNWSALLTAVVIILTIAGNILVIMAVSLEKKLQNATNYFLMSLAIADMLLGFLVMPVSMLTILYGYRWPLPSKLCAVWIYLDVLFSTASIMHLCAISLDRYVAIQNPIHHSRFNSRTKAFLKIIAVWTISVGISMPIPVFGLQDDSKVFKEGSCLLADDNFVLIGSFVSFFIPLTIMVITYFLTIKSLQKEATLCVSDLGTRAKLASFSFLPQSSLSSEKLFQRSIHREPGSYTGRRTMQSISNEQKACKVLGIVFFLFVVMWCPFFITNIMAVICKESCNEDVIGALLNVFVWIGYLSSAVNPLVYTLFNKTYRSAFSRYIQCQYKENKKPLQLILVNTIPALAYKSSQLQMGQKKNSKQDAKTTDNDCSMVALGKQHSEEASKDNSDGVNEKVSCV
Summary of the method: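 Kinetic calcium-flux fluorescence (2 min, 1 sec intervals) after compound addition in agonist mode. HTR2A-CHO cells were cultured 18 h, then dye-loaded 1 h at 37 C.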

[10] = biological target: Muscarinic acetylcholine receptor M1 (Homo sapiens) (UniProt P11229); experiment: Cholinergic receptor muscarinic 1 (CHRM1) small molecule antagonists, cell-based qHTS assay (AID 1963588); further: nearly all actives have a fitted effect of over 40% in size
Sequence of Muscarinic acetylcholine receptor M1 (Homo sapiens) (P11229 whole entry, looked up): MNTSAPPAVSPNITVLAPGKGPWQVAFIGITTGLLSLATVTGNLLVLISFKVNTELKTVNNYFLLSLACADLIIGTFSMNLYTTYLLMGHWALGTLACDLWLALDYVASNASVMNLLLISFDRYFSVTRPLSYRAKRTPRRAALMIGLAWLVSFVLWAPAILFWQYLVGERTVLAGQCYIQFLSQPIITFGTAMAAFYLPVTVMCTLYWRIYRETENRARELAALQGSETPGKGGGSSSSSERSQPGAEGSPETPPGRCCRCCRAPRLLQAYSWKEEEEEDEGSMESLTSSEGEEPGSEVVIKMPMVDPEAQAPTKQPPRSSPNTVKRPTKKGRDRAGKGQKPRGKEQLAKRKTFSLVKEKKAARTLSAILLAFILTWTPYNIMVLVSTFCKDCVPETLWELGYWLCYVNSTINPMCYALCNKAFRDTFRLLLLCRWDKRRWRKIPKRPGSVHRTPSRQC
Summary of the method: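 Compounds were tested at 15 concentrations in three independent runs. Dye-loaded CHRM1-CHO cells were exposed 5 min at room temperature before stimulation by acetylcholine added at 50nM. Intracellular calcium was read kinetically on FDSS for 3 min.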

[11] = biological target: Muscarinic acetylcholine receptor M1 (Homo sapiens) (UniProt P11229); experiment: Cholinergic receptor muscarinic 1 (CHRM1) small molecule agonists, cell-based qHTS assay (AID 1963589); further: nearly all actives have a fitted effect of over 35% in size
Summary of the method: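 Homogeneous fluorescence calcium flux, agonist mode. Human M1-expressing CHO cells; compound dosed at 15 concentrations, three independent runs; signal sampled every 1 sec.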

[12] = cAMP Responsive Elements (CRE) small molecule agonists, cell-based qHTS assay (AID 1963590)
Summary of the method: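 HEK 293T cells stably bearing CRE-bla were plated at 2,000 cells per well and rested 18 h. Compounds, positive controls or DMSO were added for 3 h at 37 C. LiveBLAzer B/G substrate was then loaded for 2 h at room temperature.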

[13] = biological target: Beta-2 adrenergic receptor (Homo sapiens) (UniProt P07550); experiment: Adrenergic beta2 receptor (ADRB2) small molecule antagonists, cell-based qHTS assay (AID 1963592); further: series mostly up to about 92 µM; nearly all actives have a fitted effect of over 50% in size
Sequence of Beta-2 adrenergic receptor (Homo sapiens) (P07550 whole entry, looked up): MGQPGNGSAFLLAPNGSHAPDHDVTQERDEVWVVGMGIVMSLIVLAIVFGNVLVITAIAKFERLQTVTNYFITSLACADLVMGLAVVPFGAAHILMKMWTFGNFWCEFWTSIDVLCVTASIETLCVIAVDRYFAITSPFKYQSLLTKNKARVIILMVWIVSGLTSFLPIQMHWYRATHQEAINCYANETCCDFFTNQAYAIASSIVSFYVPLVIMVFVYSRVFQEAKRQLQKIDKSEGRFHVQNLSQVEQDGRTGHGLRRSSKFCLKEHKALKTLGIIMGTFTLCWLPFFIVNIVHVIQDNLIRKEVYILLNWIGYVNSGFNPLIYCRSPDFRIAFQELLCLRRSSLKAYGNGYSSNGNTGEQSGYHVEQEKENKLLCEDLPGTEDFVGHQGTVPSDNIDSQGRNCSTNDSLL
Summary of the method: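 Assay format: CHO-ADRB2 cells, 18-20hr seeding at 37C/5% CO2, then compound plus 1nM isoproterenol agonist mix for 0.5hr RT. Homogeneous time-resolved fluorescence cAMP detection after 1hr, expressed as 665/615 nm ratio.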

[14] = biological target: Beta-2 adrenergic receptor (Homo sapiens) (UniProt P07550); experiment: Adrenergic beta2 receptor (ADRB2) small molecule agonists, cell-based qHTS assay (AID 1963593);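 further: CHO cells stably overexpressing human ADRB2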
Summary of the method: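 CHO cells stably over-expressing ADRB2 were plated overnight at 37C, then dosed with compounds plus a stimulation mix containing 100uM IBMX and 25uM Ro-20-1724 for 0.5hr at room temperature. cAMP was measured by HTRF competition, 1hr.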

[15] = biological target: D(2) dopamine receptor (Homo sapiens) (UniProt P14416); experiment: Dopamine D2 receptor (DRD2) small molecule agonists, cell-based qHTS assay (AID 1963594); further: nearly all actives have a fitted effect of over 35% in size
Sequence of D(2) dopamine receptor (Homo sapiens) (P14416 whole entry, looked up): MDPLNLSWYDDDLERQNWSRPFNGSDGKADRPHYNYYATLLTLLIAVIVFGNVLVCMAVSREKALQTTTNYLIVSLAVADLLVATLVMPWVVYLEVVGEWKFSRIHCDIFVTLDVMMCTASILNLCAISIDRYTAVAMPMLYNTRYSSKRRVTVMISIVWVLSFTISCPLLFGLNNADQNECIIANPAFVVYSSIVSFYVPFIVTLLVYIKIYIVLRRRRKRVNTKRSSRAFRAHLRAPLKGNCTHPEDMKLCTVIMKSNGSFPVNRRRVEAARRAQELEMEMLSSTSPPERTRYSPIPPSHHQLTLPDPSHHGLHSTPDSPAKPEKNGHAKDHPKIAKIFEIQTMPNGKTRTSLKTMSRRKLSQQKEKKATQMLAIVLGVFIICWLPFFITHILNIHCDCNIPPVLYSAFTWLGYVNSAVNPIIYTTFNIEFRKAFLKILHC
Summary of the method: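 cAMP accumulation in DRD2-HEK293 cells measured by HTRF after 1 h detection; compounds added 10 min before NKH477 (200nM […]) forskolin-analogue stimulation, 30 min at room temperature, with Ro20-1724 present at 0.1 mM final.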

[16] = biological target: D(2) dopamine receptor (Homo sapiens) (UniProt P14416); experiment: Dopamine D2 receptor (DRD2) small molecule antagonists, cell-based qHTS assay (AID 1963595; active means well fitted inhibition curve with a large enough effect in the signal ratio in the repeat runs, with a control signal flat; the % refers to the signal ratio)
Summary of the method: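 In this cell-based antagonist screen, compounds act for 10 min at room temperature before a 30 min challenge with 12 nM quinpirole and 200 nM NKH477. cAMP is quantified by HTRF competition in DRD2-HEK293 cells containing 0.1 mM Ro20-1724.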

[17] = cAMP Responsive Elements (CRE) small molecule antagonists, cell-based qHTS assay (AID 1963591; active means well fitted inhibition curve with a large enough effect in the signal ratio in the repeat runs, not every such curve was filed as active; the % refers to the signal ratio)
Summary of the method: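 First, CRE-bla HEK293T cells settled 18 h at 37 C. Next, compound and 0.25 uM final NKH477 were applied for 3 h. Last, LiveBLAzer B/G substrate was loaded for 2 h at room temperature.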
On the % scale 0 is the no-effect control and ±100 the full control effect.

COC(=O)c1ccccc1OC
inactive: Potency [1] | Potency [2] | Potency [3] | Potency [4] | Potency [5] | Potency [6] | Potency [7] | Potency [8] | Potency [9] | Potency [10] | Potency [11] | Potency [12] | Potency [13] | Potency [14] | Potency [15] | Potency [16]

Nc1ccc(F)cc1
inactive: Potency [1] | Potency [2] | Potency [3] | Potency [4] | Potency [5] | Potency [6] | Potency [7] | Potency [8] | Potency [9] | Potency [10] | Potency [11] | Potency [12] | Potency [17] | Potency [13] | Potency [15] | Potency [16]

CCCCN1C(=O)c2ccccc2C1=O
inactive: Potency [1] | Potency [2] | Potency [3] | Potency [4] | Potency [5] | Potency [6] | Potency [7] | Potency [8] | Potency [9] | Potency [11] | Potency [12] | Potency [13] | Potency [15] | Potency [16]

O=C(O)c1ccc2cc(C(=O)O)ccc2c1
inactive: Potency [1] | Potency [2] | Potency [3] | Potency [4] | Potency [5] | Potency [6] | Potency [7] | Potency [8] | Potency [9] | Potency [11] | Potency [12] | Potency [17] | Potency [14] | Potency [16]

C=CCCCCCCCCCCCCCC
inactive: activity change, negative = cytotoxicity [1] 5.7% [at 19 µM] | activity, positive = activation [2] -0.484% [at 19 µM] | activity change [3] 0.565% [at 11.8 µM, stronger effect = higher value] | activation [4] -0.0025% [at 15.8 µM] | activation [5] 0.0173% [at 11.8 µM] | activity change, negative = cytotoxicity [6] 3.4% [at 13.5 µM] | activity change, negative = cytotoxicity [7] -3.36% [at 13.5 µM] | activity change, negative = cytotoxicity [8] -15.7% [at 13.5 µM] | activation [9] 4.53% [at 15.9 µM] | activation [11] -0.058% [at 15.8 µM] | activation [12] -0.128% [at 19 µM] | activity change, negative = inhibition [17] -3.11% [at 18.9 µM] | activity change, negative = inhibition [13] 8.54% [at 19 µM] | activation [15] -4.33% [at 19 µM] | activity change, negative = inhibition [16] -4.22% [at 18.9 µM]

NC(N)=NCCN1CCCCCCC1
inactive: activity change, negative = cytotoxicity [1] -3.49% [at 0.349 µM] | activity, positive = activation [2] 3.17% [at 0.349 µM] | activity change [3] -0.022% [at 0.217 µM, stronger effect = higher value] | activation [4] 0.591% [at 0.29 µM] | activation [5] 0.864% [at 0.217 µM] | activity change, negative = cytotoxicity [6] 14.9% [at 0.249 µM] | activity change, negative = cytotoxicity [7] 0.194% [at 0.249 µM] | activity change, negative = cytotoxicity [8] -15.6% [at 0.249 µM] | activation [12] -1.51% [at 0.349 µM] | activity change, negative = inhibition [17] 0.0219% [at 0.349 µM] | activity change, negative = inhibition [13] 5.36% [at 0.349 µM] | activation [14] 1.36% [at 0.349 µM] | activation [15] -6.8% [at 0.349 µM] | activity change, negative = inhibition [16] -0.0361% [at 0.348 µM]

CC(=O)OCC(CCn1cnc2cnc(N)nc21)COC(C)=O
inactive: Potency [1] | Potency [2] | Potency [3] | Potency [4] | Potency [5] | Potency [6] | Potency [7] | Potency [8] | Potency [12] | Potency [17] | Potency [13] | Potency [14] | Potency [15] | Potency [16]

NNC(=O)CP(=O)(c1ccccc1)c1ccccc1
inactive: Potency [1] | Potency [2] | Potency [3] | Potency [4] | Potency [5] | Potency [6] | Potency [7] | Potency [8] | Potency [9] | Potency [11] | Potency [12] | Potency [17] | Potency [13] | Potency [14] | Potency [15] | Potency [16]

Cc1ccc(C#N)cc1
inactive: Potency [1] | Potency [2] | Potency [3] | Potency [4] | Potency [5] | Potency [6] | Potency [7] | Potency [8] | Potency [9] | Potency [11] | Potency [12] | Potency [17] | Potency [13] | Potency [15] | Potency [16]

CCO[C@H](Cc1ccc(OCCc2ccc(OS(C)(=O)=O)cc2)cc1)C(=O)O
inactive: Potency [1] | Potency [2] | Potency [3] | Potency [4] | Potency [5] | Potency [6] | Potency [7] | Potency [8] | Potency [9] | Potency [11] | Potency [12] | Potency [17] | Potency [13] | Potency [15]

CCN1CCN(C(=O)N[C@@H](C(=O)N[C@@H]2C(=O)N3[C@@H]2SC(C)(C)[C@H]3C(=O)O)c2ccccc2)C(=O)C1=O
inactive: Potency [1] | Potency [2] | Potency [3] | Potency [4] | Potency [5] | Potency [6] | Potency [7] | Potency [8] | Potency [12] | Potency [17] | Potency [15] | Potency [16]

C=C(C)C(=O)OCCO
inactive: Potency [1] | Potency [2] | Potency [3] | Potency [4] | Potency [5] | Potency [6] | Potency [7] | Potency [8] | Potency [9] | Potency [10] | Potency [11] | Potency [12] | Potency [17] | Potency [13] | Potency [15] | Potency [16]

CC1CN(c2cc3c(cc2F)c(=O)c(C(=O)O)cn3-c2ccc(F)cc2F)CCN1 (stereo not drawn)
inactive: activity change, negative = cytotoxicity [1] 6.63% [at 8.39 µM] | activity, positive = activation [2] 4.55% [at 8.39 µM] | activity change [3] -0.555% [at 5.22 µM, stronger effect = higher value] | activation [4] 3.09% [at 6.97 µM] | activation [5] 0.9% [at 5.23 µM] | activity change, negative = cytotoxicity [6] 1.1% [at 5.99 µM] | activity change, negative = cytotoxicity [7] -0.821% [at 5.99 µM] | activity change, negative = cytotoxicity [8] 22.9% [at 5.99 µM] | activation [12] -2.24% [at 8.39 µM] | activity change, negative = inhibition [13] 4.5% [at 8.39 µM] | activation [14] 1.31% [at 8.39 µM] | activation [15] -7.78% [at 8.39 µM]

COC(=O)C1=C(C)NC(C)=C(C(=O)OC(C)C)C1c1cccc2nonc12 (stereo not drawn)
inactive: Potency [1] | Potency [2] | Potency [3] | Potency [4] | Potency [5] | Potency [6] | Potency [7] | Potency [8] | Potency [9] | Potency [10] | Potency [11] | Potency [12] | Potency [17] | Potency [15] | Potency [16]
